# Assay outcomes from PubChem BioAssay.
# IL1B NFkB inh: blocks IL-1B driven NFkB nuclear translocation in HUVEC cells | HUVEC IL-1B NFkB p65 nuclear translocation imaging | inhibition, % at 2 µM | hit rate 0.43% among 94,000;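 active = inhibition above about 30% together with a positive call from visual inspection of the well image, limit read from the data; inconclusive = inhibition above a set limit but visual check negative; inactive = inhibition not above a set limit, visual check negative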;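 also: nuclear over cytoplasmic p65 intensity ratio measured by imaging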
# NFkB transloc pot: enhances IL-1B driven NFkB nuclear translocation; AID 819; activation, % at 2 µM; HUVEC IL-1B NFkB p65 nuclear translocation imaging; hit rate 0.3% among 94,000;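 active = activation above 40%, about the mean plus 3 SD, also judged a hit on visual image review; inconclusive = activation above 40% but not a hit on visual review; inactive = activation not above 40% and no visual hit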;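 also: percent activation is computed from the nuclear over cytoplasmic p65 intensity ratio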
# sEH activator: activators of human soluble epoxide hydrolase; hit rate 0.04% among 91,000; purified human sEH enzymatic activity, activator screen; activation, % at 2 µM; AID 717; in the data active = activation above about 37%
# sEH inhibitor: blocks human soluble epoxide hydrolase activity; P34913; recombinant human sEH enzymatic activity assay; inhibition, % at 2 µM; hit rate 0.34% among 91,000; AID 707; in the data active = inhibition above about 80%
# Cav32 inh: inhibitors of human Cav3.2 T-type calcium channel; hit rate 4% among 100,000; Cav3.2-expressing cells, Fluo-4 calcium fluorescence FDSS; hits give low values; B-score at 10 µM; AID 449739;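 active = single-dose well whose peak fluorescence ratio is a statistical outlier from its plate by either plate-standardised score or position-corrected B-score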
# Target sequence (O95180 whole entry, looked up): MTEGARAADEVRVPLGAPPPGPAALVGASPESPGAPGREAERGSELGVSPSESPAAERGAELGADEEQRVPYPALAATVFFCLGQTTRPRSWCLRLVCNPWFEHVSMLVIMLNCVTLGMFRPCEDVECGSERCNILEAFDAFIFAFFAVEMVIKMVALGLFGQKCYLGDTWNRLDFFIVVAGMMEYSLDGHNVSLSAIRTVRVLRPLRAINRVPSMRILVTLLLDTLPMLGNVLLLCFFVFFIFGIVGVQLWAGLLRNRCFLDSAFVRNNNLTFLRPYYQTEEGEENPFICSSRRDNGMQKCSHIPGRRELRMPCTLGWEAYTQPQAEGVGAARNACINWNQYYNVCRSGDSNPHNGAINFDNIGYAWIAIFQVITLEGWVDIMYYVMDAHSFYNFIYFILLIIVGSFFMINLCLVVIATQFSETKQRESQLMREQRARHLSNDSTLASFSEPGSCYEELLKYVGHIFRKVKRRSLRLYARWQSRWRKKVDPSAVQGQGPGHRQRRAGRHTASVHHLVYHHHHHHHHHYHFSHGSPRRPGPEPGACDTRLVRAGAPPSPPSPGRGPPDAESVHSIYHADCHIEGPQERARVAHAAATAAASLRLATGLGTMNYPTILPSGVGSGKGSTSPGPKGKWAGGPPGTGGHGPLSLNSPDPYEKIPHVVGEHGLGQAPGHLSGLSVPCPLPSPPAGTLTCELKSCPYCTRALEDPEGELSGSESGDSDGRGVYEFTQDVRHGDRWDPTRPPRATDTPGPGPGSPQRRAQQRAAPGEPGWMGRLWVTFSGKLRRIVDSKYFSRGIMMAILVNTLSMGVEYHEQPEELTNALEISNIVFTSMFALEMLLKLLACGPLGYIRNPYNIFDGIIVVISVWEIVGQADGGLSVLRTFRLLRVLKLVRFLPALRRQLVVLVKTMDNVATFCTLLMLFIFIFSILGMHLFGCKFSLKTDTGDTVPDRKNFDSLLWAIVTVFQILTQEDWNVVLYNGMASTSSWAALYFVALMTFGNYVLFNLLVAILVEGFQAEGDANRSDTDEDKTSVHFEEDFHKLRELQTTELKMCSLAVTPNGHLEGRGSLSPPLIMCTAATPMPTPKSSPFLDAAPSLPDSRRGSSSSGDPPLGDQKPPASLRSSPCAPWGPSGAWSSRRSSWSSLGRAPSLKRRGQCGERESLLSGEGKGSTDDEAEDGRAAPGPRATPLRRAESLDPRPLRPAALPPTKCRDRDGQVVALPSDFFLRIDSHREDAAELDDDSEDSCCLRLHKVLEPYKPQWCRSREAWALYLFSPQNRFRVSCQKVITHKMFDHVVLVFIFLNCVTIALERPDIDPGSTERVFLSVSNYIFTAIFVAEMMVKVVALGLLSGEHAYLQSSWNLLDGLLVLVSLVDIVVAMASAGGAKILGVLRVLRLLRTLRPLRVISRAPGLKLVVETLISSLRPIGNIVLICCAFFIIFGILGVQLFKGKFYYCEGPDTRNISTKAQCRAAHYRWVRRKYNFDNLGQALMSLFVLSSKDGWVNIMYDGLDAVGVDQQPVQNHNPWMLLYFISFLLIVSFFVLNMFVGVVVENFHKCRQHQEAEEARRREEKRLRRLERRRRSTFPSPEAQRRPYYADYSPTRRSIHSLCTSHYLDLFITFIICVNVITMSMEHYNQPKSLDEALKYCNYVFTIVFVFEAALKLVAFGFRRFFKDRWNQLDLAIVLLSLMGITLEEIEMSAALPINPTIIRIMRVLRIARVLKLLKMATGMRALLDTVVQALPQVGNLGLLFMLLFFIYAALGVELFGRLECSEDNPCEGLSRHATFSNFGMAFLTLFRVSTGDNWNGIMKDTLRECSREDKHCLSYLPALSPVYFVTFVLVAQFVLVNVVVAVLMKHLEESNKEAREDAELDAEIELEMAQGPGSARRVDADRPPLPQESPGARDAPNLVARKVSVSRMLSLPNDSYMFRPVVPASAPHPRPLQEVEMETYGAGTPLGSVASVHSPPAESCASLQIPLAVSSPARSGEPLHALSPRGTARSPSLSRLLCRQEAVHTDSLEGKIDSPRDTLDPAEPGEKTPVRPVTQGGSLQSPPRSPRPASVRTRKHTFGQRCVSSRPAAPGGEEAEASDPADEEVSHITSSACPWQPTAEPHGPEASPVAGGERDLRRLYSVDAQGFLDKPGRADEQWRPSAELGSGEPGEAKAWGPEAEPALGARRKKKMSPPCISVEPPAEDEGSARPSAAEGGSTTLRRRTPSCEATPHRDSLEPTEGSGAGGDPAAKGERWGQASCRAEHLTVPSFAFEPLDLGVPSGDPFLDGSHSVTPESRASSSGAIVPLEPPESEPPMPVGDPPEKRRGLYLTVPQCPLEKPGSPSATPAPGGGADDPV
# IL1B cytotox: HUVEC cytotoxicity counter-screen, IL-1B stimulated; AID 845; hit rate 0.41% among 94,000; HUVEC cell count loss, Hoechst imaging; cell count reduction, % at 2 µM;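 active = cell count reduction more than 3 SD above the screen-wide mean, cut at about 70% in these data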
# Hits are given with their value; - = inactive; ? = inconclusive; . = no result given. Only some compounds are listed: those with a hit (about 4.6% of all), similar ones and a draw of the others.
SMILES,IL1B NFkB inh,NFkB transloc pot,sEH activator,sEH inhibitor,Cav32 inh,IL1B cytotox
CCCC(=O)Nc1ccc(C(=O)N/N=C2\CC(=O)CC(C)(C)C2)cc1,-,-,-,-,-,-
Cc1cc(C(=O)CSc2nnc(C3COc4ccccc4O3)n2C)c(C)n1-c1ccc(F)cc1 (centres undefined),-,-,-,-,-7.9,-
O=C(Nc1ccc2c(c1)OCO2)N1CCN(c2ncc(C(F)(F)F)cc2Cl)CC1,-,-,-,-,-6.62,-
Cc1ccc(N(CC(=O)NCc2ccco2)S(=O)(=O)c2ccccc2)cc1,-,-,.,.,-,-
CCC1C(=O)N=C(SCC(=O)Nc2ccc(C(=O)OC)cc2)NC1=O (centres undefined),-,-,-,-,-,-
CCOc1ccc(NC(=O)NCCN2C(C)CCCC2C)cc1 (centres undefined),-,-,-,-,-,-
CCOc1ccccc1NC1c2ccccc2C(=O)N1c1ccc(C)cn1 (centres undefined),.,.,.,.,-,.
COc1ccccc1N1CCN(c2cc(=O)n(Cc3ccc(F)cc3)c(=O)[nH]2)CC1,-,-,-,-,-6.08,-
Nc1nc2ccc(S(=O)(=O)c3ccc4nc(N)sc4c3)cc2s1,-,-,-,-,-,-
CSc1nc2cc(F)c(F)cc2n1C,-,-,-,-,-,-
COc1ccc(C)cc1NC(=O)CN(Cc1nnc(-c2ccc(Cl)cc2)o1)C1CCCC1,-,-,-,-,-4.2,-
O=C(NCCC1=CCCCC1)NC12CC3CC(CC(C3)C1)C2,-,-,-,97,-,-
O=C(NCN1C(=O)C2C3C=CC(C3)C2C1=O)Nc1nncs1 (centres undefined),-,-,-,-,-,-
COc1ccc(N2C(=O)CC(Sc3ncccc3C(=O)O)C2=O)cc1 (centres undefined),-,-,-,-,-,-
COc1ccc(CNC(=O)C2CCCN(S(=O)(=O)c3cc(C)ccc3OC)C2)cc1 (centres undefined),64,-,-,-,-3.3,-
O=C(CSc1nc2ccccc2[nH]1)Nc1ccc(F)c(F)c1,-,-,-,-,-4.37,-
O=C(c1cnn2c(C(F)(F)F)cc(-c3cccs3)nc12)N1CCN(C(c2ccccc2)c2ccccc2)CC1,-,-,-,-,-4.22,-
O=C(CSc1nnc(Cc2cccs2)n1Cc1ccco1)Nc1ccc(Cl)cc1Cl,-,-,-,-,.,-
CCN(CCCNC(=O)C1CCC(=O)N1Cc1ccccc1Cl)c1cccc(C)c1 (centres undefined),-,-,-,-,-,-
COc1ccc(NC(=O)Nc2c(C)n(C)n(-c3ccccc3)c2=O)cc1,.,.,.,.,-,.
Cc1ccc(S(=O)(=O)c2nc(-c3ccccc3)oc2NCc2cccnc2)cc1,32,-,-,-,-5.3,-
CCOC(=O)C1=C(C)NC(SCC(=O)Nc2nc(C)cs2)=C(C#N)C1c1cccs1 (centres undefined),-,-,-,-,-6.9,-
CCCc1cc(=O)oc2cc(OCC(=O)Nc3ccc4c(c3)OCCO4)ccc12,-,-,-,-,-,-
O=C(NCCN1CCOCC1)c1ccc(Cl)c(S(=O)(=O)N2CCCCCC2)c1,.,.,.,.,-,.
CCOC(=O)c1sc2nc(C)cc(C)c2c1N,.,.,.,.,-,.
SMILES,IL1B NFkB inh,NFkB transloc pot,sEH activator,sEH inhibitor,Cav32 inh,IL1B cytotox
CCC1CCCCN1S(=O)(=O)c1ccc(C(=O)Nc2nnc(-c3cccs3)o2)cc1 (centres undefined),-,-,-,-,-8.5,-
CCn1c(SCC(=O)Nc2nc(-c3ccc(C)cc3)cs2)nnc1-c1ccccc1,-,-,-,-,-,-
COc1ccc(N2CC(C)Cn3c2nc2c3c(=O)n(Cc3ccc(F)cc3)c(=O)n2C)c(OC)c1 (centres undefined),-,-,-,-,-4.7,-
Cc1ccc(C(=O)CSc2nnc(CNc3nc(-c4ccccc4)cs3)n2C)cc1,-,-,-,-,-4.6,-
COc1ccc(OC)c(S(=O)(=O)N(C)CC(=O)Nc2ccc3c(c2)OCCO3)c1,-,-,-,-,-,-
CCN1C(=O)c2cccc3c(S(=O)(=O)Nc4ncccc4C)ccc1c23,-,-,-,-,-,-
COc1cccc(-n2c(SCC(=O)NCCc3ccccc3)nnc2-c2ccoc2C)c1,.,.,.,.,-8.05,.
O=C(CCCCn1c(=O)[nH]c2ccccc2c1=O)N1CCN(c2cccc(C(F)(F)F)c2)CC1,-,-,-,-,-9.43,-
CC1=C([N+](=O)[O-])C(c2ccccc2)C2=C(N1)c1ccccc1C2=O (centres undefined),-,-,-,-,-3.8,-
COc1cccc(-n2c(SCC(=O)Nc3nccs3)nnc2-c2ccoc2C)c1,-,-,-,-,-3.97,-
O=C(CSCc1ccccc1)NCc1ccc2c(c1)OCO2,-,-,-,-,-,-
NC(=O)SCC(=O)Nc1ccc(Cl)cc1,-,-,-,-,-,-
CN(C(=O)c1ccc2c(c1)C(=O)N(CCC1=CCCCC1)C2=O)C1CCCCC1,-,-,.,.,-6.1,-
COc1cccc(N2CC(C(=O)Nc3ccc(C(=O)OC(C)C)cc3)CC2=O)c1 (centres undefined),-,-,-,-,-4.56,-
O=C(NCc1ccccn1)C1CCN(S(=O)(=O)N2CCCC2)CC1,.,.,.,.,-,.
CCn1c2ccccc2c2cc(/C=N/NC(=O)c3cccc(C)c3)ccc21,-,-,-,-,-4.2,-
O=C(O)c1ccc(Cl)cc1NC(=O)C1CCCO1 (centres undefined),-,-,-,-,-,-
CCCn1c(N)c(C(=O)CSc2nnc(Cc3ccccc3)o2)c(=O)n(C)c1=O,-,-,-,-,-7.8,-
CCC1S/C(=C(\C#N)C(=O)NCc2ccco2)N(c2ccc(Br)cc2)C1=O (centres undefined),-,-,-,-,-5.4,-
Cc1ccc(NC(=O)CSCC(=O)N2c3ccccc3CCc3ccccc32)cc1,-,-,-,-,-4.9,-
CS(=O)(=O)c1nc(-c2ccc(Br)cc2)cc(-c2ccccc2)c1C#N,-,77,-,-,-,-
Nc1c(C(=O)NCc2ccccc2)nnn1Cc1ccc(F)cc1,.,.,.,.,-,.
O=C(C1CCC(=O)N1Cc1ccccc1Cl)N1CCN(c2ccc(F)cc2)CC1 (centres undefined),-,-,-,-,-,77.8
N#Cc1c2n(c3c(=O)n(Cc4ccccc4)cnc13)CCCC2,-,-,-,-,-,-
O=C(CN1CCN(S(=O)(=O)c2ccc(F)cc2)CC1)Nc1ccc(Cl)c(C(F)(F)F)c1,-,-,-,-,.,-
SMILES,IL1B NFkB inh,NFkB transloc pot,sEH activator,sEH inhibitor,Cav32 inh,IL1B cytotox
CC1CC(=O)NN=C1c1ccc(N(C)C)c([N+](=O)[O-])c1 (centres undefined),-,-,-,-,-,-
O=S(=O)(c1ccc2c(c1)OCCO2)N1CCC(c2nc3ccc(Cl)cc3[nH]2)CC1,-,-,.,.,-,-
Cn1c(Oc2ccccc2NCc2cccc(Br)c2)cc(=O)n(C)c1=O,-,-,-,-,-8.1,-
CCN(CC)S(=O)(=O)c1ccc(NC(=O)Cn2c(=O)sc3ccccc32)cc1,-,-,-,-,-6.05,-
COc1ccc(CN(C(=O)CN2C(=O)COc3ccccc32)C2CCCC2)c(OC)c1,-,-,-,-,-,-
COC(=O)c1ccc(OC)c(CSc2nnc(COc3ccc(Cl)cc3)o2)c1,-,-,-,-,-5.8,-
